# Laboratory results: PubChem BioAssay AID602288 (National Center for Advancing Translational Sciences (NCATS), 2012)
# Records with an inconclusive call do not appear. Active and inactive are the calls of the source. Calls follow the shape of the dose curve; as a rule, active = well fitted cell-killing curve with a large enough effect (not every such curve was filed as active); inconclusive = small, poorly fitted or top-dose-only effect, or another doubt; inactive = no such curve, though single readings can be large or run the other way.
# Test: qHTS Assay for Agonists of the Relaxin Receptor RXFP1: Cytotoxicity SAR
# Conditions: HEK293-RXFP1 viability, ATPLite luminescence, 72 h; series mostly up to 78.1 µM
# Excerpt: The relaxin hormone is involved in the variety of biological functions in normal tissues and diseases. The role of relaxin is well-established in female reproduction and parturition, mammary gland and endometrial development, maintenance of myometrial quiescence during pregnancy. Relaxin signaling through its G protein-coupled receptor (GPCR) RXFP1 results in ECM remodeling through regulation of collagen deposition, cell invasiveness, proliferation and overall tissue homeostasis. […] Recombinant human relaxin (rhRlx) is currently being tested in clinical trials as a protective agent in congestive heart failure, in treating severe preeclampsia, and as an anti-fibrotic agent in systemic sclerosis. In the primary screen, upon relaxin binding RXFP1 activation leads to the activation of adenylate cyclase (AC) via Gs. cAMP will activate PKA, which phosphorylates many signaling proteins. Thus, detection of cAMP increase is an easy and reliable indication of relaxin receptor activation. To screen for agonists of the relaxin receptor, a HEK293T cell line stably transfected with RXFP1 was used. RXFP1 activation was assayed by changes in cAMP levels as detected with a time-resolved fluorescence energy transfer (TR-FRET) cAMP detection kit. We conducted this followup assay to measure the effect of the lead candidates on cell health by measuring ATP levels (ATPLite). NIH Chemical Genomics Center [NCGC] NIH Molecular Libraries Probe Production Centers Network [MLPCN] MLPCN Grant: R03 MH085705-01A1 Assay Submitter (PI): Alexander Agoulnik
# In this assay, the luciferase enzyme catalyzes the conversion of the added substrate D-luciferin to oxyluciferin and light with ATP. Thus, the emitted light is proportional to the ATP concentration. To evaluate the cytotoxic properties of the compounds, HEK293-RXFP1 cells were incubated with compounds for 72 h in growth media (DMEM 10% FBS, 1x Pen/Strep, 0.5 mg/mL G418) in 384-well format. After compound incubation, the levels of ATP in each well were measured with the addition of the ATPLite assay reagent.
row,Compound,Potency
1,Cc1cccc(NC(=O)c2ccccc2NC(=O)C2CCCCC2)c1,23.6 µM (active)
2,O=C(Cc1ccccc1)Nc1ccccc1C(=O)Nc1cccc(C(F)(F)F)c1,47.1 µM (active)
3,CC(C)Oc1ccccc1C(=O)Nc1ccccc1C(=O)Nc1cccc(S(=O)(=O)C(F)(F)F)c1,9.4 µM (active)
4,CCOc1ccccc1C(=O)Nc1ncccc1C(=O)Nc1cccc(S(=O)(=O)C(F)(F)F)c1,18.8 µM (active)
5,COc1ccc(C(=O)Nc2ccccc2C(=O)Nc2cccc(C(F)(F)F)c2)cc1,inactive
6,CCOc1ccccc1C(=O)Nc1ccncc1C(=O)Nc1cccc(S(=O)(=O)C(F)(F)F)c1,2.36 µM (active)
7,CSc1cccc(NC(=O)c2ccccc2NC(=O)C2CCCCC2)c1,inactive
8,O=C(Nc1cccc(Br)c1)c1ccccc1NC(=O)C1CCCCC1,inactive
9,COc1ccccc1C(=O)Nc1cccc(C(=O)Nc2cccc(C(F)(F)F)c2)c1,18.8 µM (active)
10,COc1ccccc1C(=O)N(C)c1ccccc1C(=O)N(C)c1cccc(C(F)(F)F)c1,59.3 µM (active)
11,CCOc1ccccc1-c1nc2c(C(=O)Nc3cccc(S(=O)(=O)C(F)(F)F)c3)cccc2[nH]1,inactive
12,COCCNc1ccccc1C(=O)Nc1cccc(C(F)(F)F)c1,29.7 µM (active)
13,O=C(Nc1cccc(C(F)(F)F)c1)c1ccccc1NC(=O)C1CCCCC1,18.8 µM (active)
14,O=C(NCc1cccc(C(F)(F)F)c1)c1ccccc1NC(=O)C1CCCCC1,11.8 µM (active)
15,O=C(Nc1cccc(-c2cccc(C(F)(F)F)c2)c1)c1ccccc1NC(=O)C1CCCCC1,23.6 µM (active)
16,O=C(Nc1ccccc1C(=O)Nc1cccc(C(F)(F)F)c1)c1cccnc1,inactive
17,O=C(Nc1cccc(-c2ccccc2)c1)c1ccccc1NC(=O)C1CCCCC1,14.9 µM (active)
18,CCOc1ccccc1S(=O)(=O)Nc1ccccc1C(=O)Nc1cccc(S(=O)(=O)C(F)(F)F)c1,5.93 µM (active)
19,CCOc1ccccc1C(=O)NCCC(=O)Nc1cccc(S(=O)(=O)C(F)(F)F)c1,inactive
20,O=C(Nc1cccc(C(F)(F)F)c1)c1ccccc1NC(=O)C1CCCCCC1,5.93 µM (active)

row,Compound,Potency
1,O=C(Nc1cccc(S(=O)(=O)C(F)(F)F)c1)c1ccccc1NC(=O)C1CCCCC1,14.9 µM (active)
2,CN(C)CCOc1ccccc1C(=O)Nc1ccccc1C(=O)Nc1cccc(C(F)(F)F)c1,inactive
3,COc1ccccc1CNc1ccccc1C(=O)Nc1cccc(C(F)(F)F)c1,23.6 µM (active)
4,CC(C)Oc1ccccc1C(=O)Nc1ccccc1C(=O)Nc1cccc(C(F)(F)F)c1,inactive
5,COc1ccccc1Nc1ccccc1C(=O)Nc1cccc(C(F)(F)F)c1,23.6 µM (active)
6,COc1ccccc1C(=O)Nc1ccccc1C(=O)N(C)c1cccc(C(F)(F)F)c1,29.7 µM (active)
7,O=C(Nc1cccc(C(F)(F)F)c1)c1ccccc1NC(=O)C1CCCC1,inactive
8,O=C(Nc1cccc(C(F)(F)F)c1)c1ccccc1NC(=O)C1CC1,inactive
9,CCC(CC)C(=O)Nc1ccccc1C(=O)Nc1cccc(C(F)(F)F)c1,9.4 µM (active)
10,O=C(Nc1cccc(Cl)c1)c1ccccc1NC(=O)C1CCCCC1,29.7 µM (active)
11,COc1ccccc1-c1ccccc1C(=O)Nc1cccc(C(F)(F)F)c1,23.6 µM (active)
12,O=C(Nc1ccccc1C(=O)Nc1cccc(C(F)(F)F)c1)c1ccccc1Cl,11.8 µM (active)
13,O=C(Nc1cccc(-c2ccccc2C(F)(F)F)c1)c1ccccc1NC(=O)C1CCCCC1,inactive
14,O=C(Nc1cccc(C(F)(F)F)c1)c1ccccc1NC(=O)c1ccccc1OC(F)(F)F,inactive
15,CCCOc1ccccc1C(=O)Nc1ccccc1C(=O)Nc1cccc(S(=O)(=O)C(F)(F)F)c1,9.4 µM (active)
16,COc1ccccc1C(=O)Nc1ccccc1C(=O)Nc1cccc(C(F)(F)F)c1,inactive
17,O=C(Nc1ccc(C(F)(F)F)cc1)c1ccccc1NC(=O)C1CCCCC1,11.8 µM (active)
18,O=C(Nc1cccc([N+](=O)[O-])c1)c1ccccc1NC(=O)C1CCCCC1,inactive
19,O=C(NCc1ccco1)c1ccccc1NC(=O)c1ccccc1NC(=O)C1CCCCC1,inactive
20,CCOc1ccccc1C(=O)Nc1ccccc1CNc1cccc(S(=O)(=O)C(F)(F)F)c1,inactive
